Inconclusive results are not listed. The source made the active and inactive calls. Calls follow the shape of the dose curve; as a rule, active = well fitted cell-killing curve with a large enough effect in the repeat runs; inconclusive = weak or mixed curves, or effect the other way; inactive = flat fitted curve, though single readings scatter.
test: qHTS RealTime-Glo MT Cell Viability Assay in HepG2 cells - 40 hour (AID 1224870); settings: RealTime-Glo luminescence; series mostly up to 76.8 µM; activity change, negative = cytotoxic: at the top concentration; also: nearly all actives have a fitted effect of over 50% in size
Excerpt: National Center for Advancing Translational Sciences [NCATS]
NIH Chemical Genomics Center [NCGC]
U.S. Environmental Protection Agency [EPA]
National Institutes of Environmental Health Sciences [NIEHS]
National Toxicology Program [NTP]
U.S. Food and Drug Administration [FDA]
Measure of cell viability is critical in the cell-base assay. Analysis of cell viability is necessary for the characterization of cell responses to cytotoxic drugs and environmental stress. A RealTime-Glo MT Cell Viability Assay to monitor cell viability in real time of continues cell culture during 40 hours of compound treatment was used to screen Tox21 10K library compounds in HepG2 cells. The RealTime-Glo MT Cell Viability Assay is a nonlytic, homogeneous, bioluminescent method to measure cell viability in real time using a simple, plate-based method. The assay involves adding NanoLuc luciferase and a cell-permeant prosubstrate to cells in culture. Viable cells reduce the proprietary prosubstrate to generate a substrate for NanoLuc luciferase. This substrate diffuses from cells into the surrounding culture medium, where it is rapidly used by the NanoLuc Enzyme to produce a luminescent signal. The signal correlates with the number of viable cells, making the assay well suited for cytotoxicity studies.
Tox21 Assay Protocol Summary:
The mixture of HepG2 cell suspension and reagents were dispensed at 600cells/6 ul/well in 1536-well tissue culture treated black solid bottom plates using a Multidrop dispenser. After the assay plates were incubated at a 37 C/5% CO2 incubator for 5 hours, 23 nL of compounds dissolved in DMSO, positive and negative controls was transferred to the assay plate by a pintool work station. The plates were incubated at 37 C for 40 hours. The luminescence intensity were measured at 0h, 8h, 16h, 24h, 32h and 40h time points using ViewLux plate reader during compound treatment.
% is scaled to controls: 0 for no effect and ±100 for the full control effect.

**Q.** With `O=C(CCNNC(=O)c1ccncc1)NCc1ccccc1` as the compound, how does the “activity change, negative = cytotoxic” value read?
**A.** 0.596% [at 35.3 µM] (inactive)

**Q.** With `CCCCCCCCCCCCCC` as the compound, how does the “activity change, negative = cytotoxic” value read?
**A.** 4.13% (inactive)

**Q.** Which “activity change, negative = cytotoxic” value does the source give for `CC(=C(CCOC(=O)C(C)C)SSC(CCOC(=O)C(C)C)=C(C)N(C=O)Cc1cnc(C)nc1N)N(C=O)Cc1cnc(C)nc1N` here?
**A.** 0.0042% [at 35.3 µM] (inactive)

**Q.** With `C=CCCCCCCCCCCCC` as the compound, how does the “activity change, negative = cytotoxic” value read?
**A.** -1.77% (inactive)

**Q.** For `CCOCCOC(=O)/C=C/c1ccc(OC)cc1`, which “activity change, negative = cytotoxic” value is on record?
**A.** -1.93% [at 35.3 µM] (inactive)

**Q.** With `O=C1O[C@@H]2[C@@H](O)[C@H](O)O[C@@H]2[C@H]1O` as the compound, how does the “activity change, negative = cytotoxic” value read?
**A.** 0.537% (inactive)

**Q.** With `CCCCCCCCCC(C)=O` as the compound, how does the “activity change, negative = cytotoxic” value read?
**A.** 0.24% (inactive)

**Q.** With `CCCCCCCCC(=O)Cl` as the compound, how does the “activity change, negative = cytotoxic” value read?
**A.** 7.14% (inactive)

**Q.** For `CC(=O)Nc1ccc(S(=O)(=O)Nc2ccc([N+](=O)[O-])cc2)cc1`, which “activity change, negative = cytotoxic” value is on record?
**A.** -4.68% [at 35.3 µM] (inactive)

**Q.** For `C=Cc1ccccn1`, which “activity change, negative = cytotoxic” value is on record?
**A.** 1.56% (inactive)

**Q.** Which “activity change, negative = cytotoxic” value does the source give for `COc1cc2c(cc1OC)[C@@H]1CC(=O)[C@@H](CC(C)C)CN1CC2` here?
**A.** 0.572% [at 35.3 µM] (inactive)

**Q.** Which “activity change, negative = cytotoxic” value does the source give for `BrCCCCCBr` here?
**A.** -7.44% (inactive)

**Q.** With `CC(C)=CCOC(=O)c1ccccc1` as the compound, how does the “activity change, negative = cytotoxic” value read?
**A.** 0.943% (inactive)

**Q.** With `CCCOC(OCCC)OCCC` as the compound, how does the “activity change, negative = cytotoxic” value read?
**A.** 0.378% (inactive)

**Q.** Which “activity change, negative = cytotoxic” value does the source give for `Cc1ccc2ccc(Cl)cc2n1` here?
**A.** 0.381% [at 35.3 µM] (inactive)

**Q.** Which “activity change, negative = cytotoxic” value does the source give for `O=C(NCC(O)CO)c1c(I)c(C(=O)NCC(O)CO)c(I)c(N(CCO)C(=O)CO)c1I` (stereo not given) here?
**A.** 0.821% [at 35.3 µM] (inactive)

**Q.** For `C=C1CC/C=C(\C)CC[C@@H]2[C@@H]1CC2(C)C`, which “activity change, negative = cytotoxic” value is on record?
**A.** 1.77% (inactive)

**Q.** Which “activity change, negative = cytotoxic” value does the source give for `CC(C)OC(=O)CCCCC(=O)OC(C)C` here?
**A.** -1.66% (inactive)

**Q.** Which “activity change, negative = cytotoxic” value does the source give for `COC(=O)CCCCCCCC(=O)OC` here?
**A.** 0.295% (inactive)

**Q.** Which “activity change, negative = cytotoxic” value does the source give for `Nc1ccc([N+](=O)[O-])c(N)c1` here?
**A.** -4.85% (inactive)

**Q.** Which “activity change, negative = cytotoxic” value does the source give for `COC(=O)c1ccccc1C(=O)c1ccc(OCCN2CCCCC2)cc1` here?
**A.** -0.457% [at 35.3 µM] (inactive)

**Q.** Which activity change, negative = cytotoxic does the source give for `C[Si](C)=O` here?
**A.** -3.86% [at 6.97 µM] (inactive)

**Q.** With `Cc1cccc(C)c1OCC(C)N` (stereo not given) as the compound, how does the “activity change, negative = cytotoxic” value read?
**A.** -2.61% [at 35.3 µM] (inactive)

**Q.** For `CC(C)CC(=O)O`, which “activity change, negative = cytotoxic” value is on record?
**A.** -1.54% (inactive)

**Q.** With `COc1ccc2nc(SCc3ncc(C)c(OC)c3C)[nH]c2c1` as the compound, how does the “activity change, negative = cytotoxic” value read?
**A.** -1.95% [at 35.3 µM] (inactive)

**Q.** Which “activity change, negative = cytotoxic” value does the source give for `Cc1ccc2c(c1)OCC(=O)CO2` here?
**A.** 4.12% (inactive)

**Q.** With `C=COCCOCCOCCOC=C` as the compound, how does the “activity change, negative = cytotoxic” value read?
**A.** -2.92% (inactive)

**Q.** For `CC(C)(C)c1n[nH]c(=S)n(N)c1=O`, which “activity change, negative = cytotoxic” value is on record?
**A.** 0.282% (inactive)

**Q.** With `O=C1CC(c2ccc(Cl)cc2)CC(=O)N1` as the compound, how does the “activity change, negative = cytotoxic” value read?
**A.** 0.787% [at 35.3 µM] (inactive)

**Q.** For `Cc1cc(C(C)(C)C)c(O)c(C)c1CC1=NCCN1`, which “activity change, negative = cytotoxic” value is on record?
**A.** -0.284% [at 35.3 µM] (inactive)

**Q.** For `CCO[Si](CCCS)(OCC)OCC`, which “activity change, negative = cytotoxic” value is on record?
**A.** 0.267% (inactive)

**Q.** For `O=C(O)CCSSCCC(=O)O`, which “activity change, negative = cytotoxic” value is on record?
**A.** 2.33% (inactive)

**Q.** With `CCCCCCOc1ccccc1C(N)=O` as the compound, how does the “activity change, negative = cytotoxic” value read?
**A.** -0.213% [at 35.3 µM] (inactive)

**Q.** For `Cc1cccc2nccnc12`, which “activity change, negative = cytotoxic” value is on record?
**A.** 2.54% (inactive)

**Q.** For `NNc1nnc(NN)c2ccccc12`, which “activity change, negative = cytotoxic” value is on record?
**A.** 0.023% [at 35.3 µM] (inactive)

**Q.** For `C[Si](C)(C)C`, which “activity change, negative = cytotoxic” value is on record?
**A.** 12.1% (inactive)

**Q.** With `CCc1ccc(C=O)cc1` as the compound, how does the “activity change, negative = cytotoxic” value read?
**A.** -0.0144% (inactive)

**Q.** For `NS(=O)(=O)c1ccc(NC(=O)CCC(=O)O)cc1`, which “activity change, negative = cytotoxic” value is on record?
**A.** 2.43% [at 35.3 µM] (inactive)

**Q.** For `CCN1CCc2nc(N)oc2CC1`, which “activity change, negative = cytotoxic” value is on record?
**A.** -5.02% [at 35.3 µM] (inactive)

**Q.** For `CC(C)(C)NC(N)=O`, which “activity change, negative = cytotoxic” value is on record?
**A.** 1.74% (inactive)

— PubChem BioAssay (Tox21)
